Experiment [1] is described as follows: qHTS for differential inhibitors of proliferation of Plasmodium falciparum line 7G8 (AID 1815).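 Further: parasite growth measured after three days of incubation.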 Further: potency means the concentration at half of the fitted maximal effect. In general terms: In qHTS, concentration-response curves come from the screen itself.
A short description of experiment [2]: qHTS for differential inhibitors of proliferation of Plasmodium falciparum line GB4 (AID 1816).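 Further: parasite growth measured after 72 h incubation.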 Further: potency means the concentration at half of the fitted maximal effect. The following applies: Potency: Plasmodium falciparum GB4 proliferation inhibition.
Experiment [3] in a line: qHTS for differential inhibitors of proliferation of Plasmodium falciparum line 3D7 (AID 1876). Further: potency means the concentration at half of the fitted maximal effect.
The nature of experiment [4]: qHTS for differential inhibitors of proliferation of Plasmodium falciparum line D10 (AID 1877).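 Further: parasites grown with compound for 72 h before DNA staining.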 Further: potency means the concentration at half of the fitted maximal effect.
Experiment [5] can be described thus: qHTS for differential inhibitors of proliferation of Plasmodium falciparum line Dd2 (AID 1882). Further: nearly all actives have a fitted effect of over 65% in size. Further: potency means the concentration at half of the fitted maximal effect. The following applies: Potency: Plasmodium falciparum Dd2 proliferation inhibition. Summed up:
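SYBR Green I DNA fluorescence read-out, ex 485/em 535 nm. Signals were normalized to 0.29 uM artemisinin and DMSO wells, then corrected using vehicle-only plates flanking each stack. Parasite growth ran 72 h in erythrocytes before lysis.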

A short description of experiment [6]: qHTS for differential inhibitors of proliferation of Plasmodium falciparum line HB3 (AID 1886).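 Further: parasites grown with compound for 72 h before SYBR Green readout.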 Further: potency means the concentration at half of the fitted maximal effect. The note with it: Potency: Plasmodium falciparum HB3 proliferation inhibition.
In experiment [7] the target is Ferritin light chain (Equus caballus) (UniProt P02791). Put plainly: qHTS Validation Assay for Identification of Novel General Anesthetics (AID 2323). Further: series mostly up to about 77 µM. Summed up:
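Normalized fluorescence response, scaled between free 1-AMA and 1-AMA/apoferritin complex, fitted to a four-parameter Hill equation for concentration-effect values. Binding mix: 10 uM horse-spleen apoferritin, 50% saturated 1-AMA in PBS; read 380/535 nm after 10 min.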

Experiment [8] is described as follows: qHTS for differential inhibitors of proliferation of Plasmodium falciparum line W2 (AID 1883).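 Further: parasites grown with compound for 72 h before lysis and staining.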 Further: potency means the concentration at half of the fitted maximal effect. The note with it: Potency: Plasmodium falciparum W2 proliferation inhibition.
The nature of experiment [9]: qHTS Assay for Modulators of Human Peripheral Myelin Protein 22 (PMP22) Expression/Activity (AID 1967; active means well fitted curve in the direction sought with a large enough effect in the signal ratio; the % refers to the signal ratio; further: potency means the concentration at half of the fitted maximal effect). Summed up:
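Engineered MSC80 cells, Pmp22-promoter green and EF-alpha red luciferase reporters; 24h compound treatment at 37 °C. Concentration-response fits on green, red and ratio signals, each overlap-corrected, with %Activity normalized to untreated wells.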

Experiment [10] is described as follows: qHTS Assay for Identification of Small Molecule Inducers of Hypoxia Response (AID 2120; active means well fitted curve in the direction sought with a large enough effect in the signal ratio, with a control signal flat, not every such curve was filed as active; the % refers to the signal ratio). Summed up: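 HRE-beta-lactamase reporter in CellSensor HRE-bla ME-180 cells, 2500 cells/well in Opti-MEM with 0.5% dialyzed FBS; compounds tested as titration series, 17 h at 37 degrees C. CCF4 substrate 2.5 h at room temperature; AC50 from 460/530 nm ratio.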

The structures appear in SMILES notation. Results filed as inconclusive are left out. The source made the active and inactive calls. Unless noted, the call rests on the fitted dose curve; in most records, active means well fitted curve in the direction sought with a large enough effect; inconclusive means small, poorly fitted or top-dose-only effect, or another doubt; inactive means no such curve, though single readings can be large; an effect the other way counts as inactive or inconclusive.

Chain of Ferritin light chain (Equus caballus) (P02791 2-175 limits assumed): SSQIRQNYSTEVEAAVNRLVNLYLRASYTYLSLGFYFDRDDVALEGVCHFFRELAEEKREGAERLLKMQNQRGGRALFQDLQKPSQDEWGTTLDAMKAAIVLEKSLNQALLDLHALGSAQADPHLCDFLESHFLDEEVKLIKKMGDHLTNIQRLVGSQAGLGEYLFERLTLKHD

Consider `CCc1cccc2c3c([nH]c12)C(CC)(CC(=O)O)OCC3` (stereo not given), for which the Potency entry in [1], in experiment [2], in [3], in experiment [4], in [5] and in [6] was “inactive” in each case. The Potency result in experiment [7] was “inactive”.

As to `CN(C)CCOC(c1ccccc1)c1ccccc1`, the Potency in [1] is 3.98 µM (active); in experiment [5], 3.98 µM (active); in experiment [8] it was 1 µM (active). Besides, the Potency entry in experiment [3], in experiment [4], in experiment [6] and in experiment [7] was “inactive” in each case.

Regarding `CCC1(C)CC(=O)NC1=O` (stereo not given), the Potency result in experiment [1], in experiment [2], in experiment [3], in experiment [4], in experiment [5] and in experiment [8] was “inactive” in each case. Besides, the Potency entry in [6] and in [7] was “inactive” in each case.

Regarding `Clc1ccc2c(c1)C(N1CCNCC1)=Nc1ccccc1O2`, the Potency in [1] is 7.08 µM (active); in [2], 5.62 µM (active); in experiment [5] it was 11.2 µM (active); in experiment [8], 5.62 µM (active); in experiment [6], 11.2 µM (active).

Consider `CN1CCN(C2=Nc3cc(Cl)ccc3Nc3ccccc32)CC1`, for which the Potency entry in [7] is “inactive”.

As for `COc1ccc(C2CNC(=O)C2)cc1OC1CCCC1` (stereo not given), the Potency result in experiment [2], in experiment [3], in experiment [4], in experiment [5], in [6] and in experiment [9] was “inactive” each time. In experiment [7], the Potency result was “inactive”.

Consider `Cc1cc(C(C)(C)C)c(O)c(C)c1CC1=NCCN1`, for which the Potency result in experiment [5] and in [7] was “inactive” in each case. Also, the Potency in experiment [8] is 12.6 µM (active).

As for `Cc1ccc(-c2cc(C(F)(F)F)nn2-c2ccc(S(N)(=O)=O)cc2)cc1`, the result in experiment [10] was inactive.

Take `CN1C2CCC1CC(OC(=O)C(CO)c1ccccc1)C2` (stereo not given): the Potency result in experiment [3], in [4], in experiment [6], in [9] and in experiment [7] was “inactive” throughout.

For `CC(C(=O)O)c1cccc(C(=O)c2ccccc2)c1` (stereo not given), the Potency in experiment [9] was 23.9 µM (active). Also, in experiment [7], the Potency entry was “inactive”.

Take `Cc1ccccc1N1C(=O)c2cc(S(N)(=O)=O)c(Cl)cc2NC1C` (stereo not given): the Potency result in experiment [2], in experiment [3], in [4], in experiment [5], in experiment [6] and in experiment [7] was “inactive” in each case.

With `CC(C)C(=O)Nc1ccc([N+](=O)[O-])c(C(F)(F)F)c1`, the Potency entry in experiment [5] is “inactive”.

Consider `COc1cc2c(c(OC)c1OC)-c1ccc(OC)c(=O)cc1[C@@H](NC(C)=O)CC2`, for which the Potency entry in [9] was “inactive”. The call in experiment [10] was inactive.

With `CN1C(C(=O)Nc2ccccn2)=C(O)c2ccccc2S1(=O)=O`, the Potency result in experiment [3], in [4], in experiment [5], in experiment [6] and in experiment [7] was “inactive” throughout. For the same compound, the Potency in experiment [8] was 10 µM (active).

As for `O=C(C1CCCCC1)N1CC(=O)N2CCc3ccccc3C2C1` (stereo not given), in [8], the Potency was 12.6 µM (active). For the same compound, in experiment [7], the Potency result is “inactive”.

Take `O=c1c(-c2ccc(O)cc2)coc2cc(O)cc(O)c12`: the Potency entry in experiment [4], in [5] and in experiment [6] was “inactive” in each case. Moreover, the outcome in experiment [10] was inactive.

`O=c1c(O)c(-c2ccc(O)c(O)c2)oc2cc(O)cc(O)c12`: the Potency entry in experiment [7] was “inactive”.

On to `NC12CC3CC(CC(C3)C1)C2`, for which the Potency is 11.2 µM (active) in [2] and 6.31 µM (active) in [8]. The Potency entry in experiment [3], in [4], in experiment [6] and in [7] was “inactive” in each case.

As for `O=c1[nH]cc(F)c(=O)[nH]1`, the Potency entry in experiment [7] is “inactive”.

As to `CC1COc2c(N3CCN(C)CC3)c(F)cc3c(=O)c(C(=O)O)cn1c23` (stereo not given), the Potency result in experiment [5] and in [9] was “inactive” throughout. The Potency in experiment [8] is 14.1 µM (active).

In the case of `Nc1nnc(-c2cccc(Cl)c2Cl)c(N)n1`, the Potency result in experiment [1], in experiment [4], in experiment [5], in [8], in experiment [6] and in experiment [7] was “inactive” throughout.

As for `COC(=O)Nc1nc2ccc(C(=O)c3cccs3)cc2[nH]1`, the Potency entry in experiment [5] and in experiment [7] was “inactive” in each case.

In the case of `CC(COc1ccccc1)N(CCCl)Cc1ccccc1` (stereo not given), the Potency entry in experiment [7] is “inactive”.

On to `COc1ccc(CCN(C)CCCC(C#N)(c2ccc(OC)c(OC)c2)C(C)C)cc1OC` (stereo not given), for which the Potency entry in experiment [7] was “inactive”.

As to `CC(C)NCC(O)c1ccc(O)c(O)c1` (stereo not given), the Potency result in experiment [1], in [3], in [5] and in experiment [7] was “inactive” each time.

Consider `NC(CO)C(=O)NNCc1ccc(O)c(O)c1O` (stereo not given), for which the Potency entry in [2], in [3], in experiment [4], in [5] and in [6] was “inactive” in each case.

In the case of `CC(C)Cc1ccc(C(C)C(=O)O)cc1` (stereo not given), the Potency entry in experiment [2], in experiment [3], in experiment [4], in experiment [5], in experiment [8] and in experiment [6] was “inactive” each time. In addition, the Potency result in [7] was “inactive”.

With `COc1ccccc1OCC(O)CN1CCN(CC(=O)Nc2c(C)cccc2C)CC1` (stereo not given), the Potency entry in experiment [3], in experiment [4], in experiment [5], in experiment [6] and in experiment [7] was “inactive” throughout.

As to `O=C(CCCN1CCC(O)(c2ccc(Cl)cc2)CC1)c1ccc(F)cc1`, the Potency result in experiment [7] was “inactive”.

As to `Cc1ccc(C(=O)Nc2ccc(S(=O)(=O)O)c3cc(S(=O)(=O)O)cc(S(=O)(=O)O)c23)cc1NC(=O)c1cccc(NC(=O)Nc2cccc(C(=O)Nc3cc(C(=O)Nc4ccc(S(=O)(=O)O)c5cc(S(=O)(=O)O)cc(S(=O)(=O)O)c45)ccc3C)c2)c1`, in experiment [8], the Potency is 12.6 µM (active). Also, in experiment [7], the Potency result is “inactive”.

For `CCCNCC(O)COc1ccccc1C(=O)CCc1ccccc1` (stereo not given), the Potency in experiment [2] was 0.355 µM (active); in experiment [3], 0.891 µM (active); in [4], 2.24 µM (active); in experiment [5] it was 1 µM (active); in [8] it was 0.316 µM (active); in [6] it was 1 µM (active). Further, the Potency result in experiment [7] is “inactive”.

Take `NS(=O)(=O)c1cc2c(cc1Cl)NCNS2(=O)=O`: the Potency entry in experiment [1], in [3], in experiment [4], in experiment [5], in [6] and in [7] was “inactive” each time.
